Screening data deposited in PubChem BioAssay by National Center for Advancing Translational Sciences (NCATS).
A selection: hits, their analogues and other compounds. The true share with any hit is near 1.2%.
KCNH2 3.1 inh: blocks the human KCNH2 3.1 channel isoform; U2OS KCNH2 3.1, thallium flux FluxOr; active compounds read low; activity change, % (tested at about 1.8 µM); hit rate 0.95% among 340,000;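 active means maximum activity change below -70%; inconclusive means maximum activity change from -70% to -50%; inactive means maximum activity change above -50%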;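 further: thallium influx rate constant from kinetic fluorescence after stimulation buffer; on the % scale 0 is the no-effect control and ±100 the full control effect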
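Normalized rate constant (relative to positive and negative DMSO controls) derived from a 2 min kinetic fluorescence read after stimulation; U2OS cells expressing the 3.1 isoform via virus at 1.77 x 10^8 /mL.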
hERG WT inh: inhibitors of human wildtype KCNH2 potassium channel | Q12809 | U2OS, BacMam KCNH2, thallium flux FluxOr; active compounds read low | activity change, % at 1.84 µM | hit rate 0.37% among 340,000 | AID 720551;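 active means maximum activity change below -70%; inconclusive means maximum activity change between -70% and -50%; inactive means maximum activity change above -50%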; further: on the % scale 0 is the no-effect control and ±100 the full control effect
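U2OS cells were transduced with wild-type KCNH2 virus (2.03 x 10^8 / mL) for 4 h at room temperature, then cultured overnight at 37 C. Thallium flux was read with FluxOr dye. Rate constants were normalized to DMSO controls.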
TSG101-PTAP inh: blocks PTAP/TSG101 interaction to inhibit HIV-1 budding | Fluorescence polarization, FITC-PTAP peptide / Tsg101 binding | Potency, µM (highest dose often 115 µM), inactives show at the top dose activity change, negative = inhibition, hits mostly inhibitors | 340,000 tested, under 10 active; active means well fitted inhibition curve with a large enough effect in the main read-out, with a control signal flat, not every such curve was filed as active; inconclusive means small, poorly fitted or top-dose-only effect, or effect the other way, or a change in a side signal; inactive means no such curve, though single readings can be large or run the other way; further: potency means the concentration at half of the fitted maximal effect; % of control where 0% means no effect
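Compounds were pin-transferred onto Tsg101 binding domain (10 uM final) in HEPES pH 7.5 buffer, then FITC-PTAP peptide was added at 50 nM final. After 20 min at RT, polarization reported peptide displacement across a qHTS concentration series.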
Tb PFK block: T. brucei PFK enzyme inhibition. O15648. Potency, µM (doses to about 57.5 µM), for inactives: at the top dose activity, negative = inhibition, most hits filed as inhibitors. AID 485367. hit rate 0.17% among 330,000. T. brucei PFK, ADP-Glo luminescence; active means well fitted inhibition curve with a large enough effect; inconclusive means small, poorly fitted or top-dose-only effect, or effect the other way;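 further: potency means the concentration at half of the fitted maximal effect; 0% = uninhibited 1x PFK enzyme wells and -100% = no-enzyme wells; nearly all actives have a fitted effect of over 60% in size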
Target sequence (O15648 whole entry, looked up): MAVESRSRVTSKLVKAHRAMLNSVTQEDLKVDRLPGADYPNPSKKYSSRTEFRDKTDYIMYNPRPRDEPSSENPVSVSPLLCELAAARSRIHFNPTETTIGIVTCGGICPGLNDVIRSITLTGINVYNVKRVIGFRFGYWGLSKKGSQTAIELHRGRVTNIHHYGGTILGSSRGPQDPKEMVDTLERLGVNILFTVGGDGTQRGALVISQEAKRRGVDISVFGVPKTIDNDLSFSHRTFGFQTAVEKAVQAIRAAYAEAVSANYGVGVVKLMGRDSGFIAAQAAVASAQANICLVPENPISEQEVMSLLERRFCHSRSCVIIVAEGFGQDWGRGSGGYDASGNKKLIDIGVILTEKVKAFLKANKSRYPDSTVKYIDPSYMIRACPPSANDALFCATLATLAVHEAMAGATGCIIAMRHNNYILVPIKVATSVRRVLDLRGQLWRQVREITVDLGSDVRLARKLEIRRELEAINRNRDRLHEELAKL
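ADP-Glo luminescence quantified ADP after 45 min at room temperature, with 1.25 nM T. brucei PFK, 0.1 mM ATP and 0.5 mM fructose-6-phosphate in pH 8.0 TEA buffer. qHTS titrations up to 57 µM; curves classified by quality.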
* hit, by the source's call; ! = a repeat was not active.

`CCOc1ccc(/C=N/n2c(SC)nnc(C(C)(C)C)c2=O)cc1` gave KCNH2 3.1 inh -3, hERG WT inh -80*, TSG101-PTAP inh -1% and Tb PFK block -1%.
`CC(C)N(Cc1nnc(-c2ccc(Cl)cc2)o1)C(=O)c1cc2ccccc2o1` gave KCNH2 3.1 inh -91*, hERG WT inh -1, TSG101-PTAP inh -2% and Tb PFK block 0%.
Screening CCn1ncc(CN2CCC(C(=O)Nc3cccc(-c4cccc(F)c4)c3)CC2)c1C returned KCNH2 3.1 inh -97*, hERG WT inh -117*, TSG101-PTAP inh -3% and Tb PFK block -13%.
For CCOC(=O)NC(=O)CSc1nc2ccc(C)cc2[nH]1 the results were KCNH2 3.1 inh -116*, hERG WT inh 2, TSG101-PTAP inh -3% and Tb PFK block 3%.
`CNC(=O)c1cc2cc(OC)ccc2n1CCN(Cc1ccccc1)Cc1ccccc1` gave KCNH2 3.1 inh -75*, hERG WT inh 9, TSG101-PTAP inh -4% and Tb PFK block 1%.
For N#CC1=C(N)NC(SCC(=O)Nc2ccc(Br)cc2)=C(C#N)C12CCCCC2 the results were KCNH2 3.1 inh -33, hERG WT inh -146*, TSG101-PTAP inh -12% and Tb PFK block -4%.
O=C(N/N=C/c1cc(Cl)ccc1O)C(=O)Nc1ccccc1OC(F)(F)C(F)F was read as KCNH2 3.1 inh -36, hERG WT inh -22, TSG101-PTAP inh 0% and Tb PFK block -2%.
For CCOc1ccc2ncc(C(=O)c3ccc(OC)cc3)c(N3CCN(CC)CC3)c2c1 the results were KCNH2 3.1 inh -75*, hERG WT inh inconclusive, TSG101-PTAP inh -1% and Tb PFK block -2%.
Screening Cc1ccc(C2(C)NC(=O)N(CC(=O)NCCN3C(=O)S/C(=C\c4cccnc4)C3=O)C2=O)cc1 (stereo not drawn) returned KCNH2 3.1 inh -6, hERG WT inh -7 and TSG101-PTAP inh -3%.
`O=C(Cc1ccc(F)cc1)N1CCN(c2ccc([N+](=O)[O-])cc2)CC1` gave KCNH2 3.1 inh -47, hERG WT inh 7, TSG101-PTAP inh -7% and Tb PFK block -1%.
`O=C(O)CC1S/C(=N\N=C2CCCCCC2)N(c2ccccc2)C1=O` (stereo not drawn) gave KCNH2 3.1 inh 15, hERG WT inh -104*, TSG101-PTAP inh -4% and Tb PFK block 1%.
`CCCCNc1c(-c2ccc(OC)c(SC(C)CC)c2)nc2ccc(C)cn12` (stereo not drawn) gave KCNH2 3.1 inh -47, hERG WT inh -6, TSG101-PTAP inh -6% and Tb PFK block -2%.
`Cc1ccc(Cn2nnnc2CN2CCC(c3nc4ccc(Cl)cc4[nH]3)CC2)cc1` gave KCNH2 3.1 inh -88*, hERG WT inh -2, TSG101-PTAP inh -6% and Tb PFK block 0%.
Screening OC1(c2ccc(Br)cc2)CCN(Cc2cccc(Br)c2)CC1 returned KCNH2 3.1 inh -76*, hERG WT inh 26, TSG101-PTAP inh -4% and Tb PFK block -3%.
`COc1ccc(NC(=O)C2=CC(c3ccc(C)cc3)=NS(=O)(=O)N2C)cc1` gave KCNH2 3.1 inh -3, hERG WT inh 9, TSG101-PTAP inh -1% and Tb PFK block -2%.
COc1cccc(CN(C(=O)c2ccc([N+](=O)[O-])cc2)C2CCS(=O)(=O)C2)c1 (stereo not drawn) was read as KCNH2 3.1 inh 11, hERG WT inh -4, TSG101-PTAP inh -6% and Tb PFK block -1%.
Screening C[C@@]12C(=O)Nc3ccc(Br)cc3C(=O)N1[C@H]1c3cc(Cl)ccc3OC[C@@H]1[C@@H]2c1ccccc1 returned KCNH2 3.1 inh -74*, hERG WT inh -3, TSG101-PTAP inh -5% and Tb PFK block -4%.
Screening O=C(NCC1CCCO1)C(=O)N/N=C/c1ccc(O)c(Cl)c1 (stereo not drawn) returned KCNH2 3.1 inh -38, hERG WT inh -225*, TSG101-PTAP inh -5% and Tb PFK block 8%.
Screening COc1ccccc1-n1cnnc1SCC(=O)Nc1ccccc1 returned KCNH2 3.1 inh -86*, hERG WT inh -1, TSG101-PTAP inh -7% and Tb PFK block 0%.
Cc1ccc(Nc2nc(N)nc(CN3CCN(c4ccccc4)CC3)n2)cc1Cl was read as KCNH2 3.1 inh -75*, hERG WT inh 13, TSG101-PTAP inh -1% and Tb PFK block 24%.
`Cc1ccc(Nc2nc(N)nc(CN3CCN(Cc4ccc5c(c4)OCO5)CC3)n2)cc1C` gave KCNH2 3.1 inh -104*, hERG WT inh inconclusive, TSG101-PTAP inh -2% and Tb PFK block -2%.
For CC(C)(C)c1cc(CNC(=O)C2CCC(=O)N(Cc3ccccc3F)C2)[nH]n1 (stereo not drawn) the results were KCNH2 3.1 inh 15 and hERG WT inh -7.
`Cc1ccc(N(CC2=NCCN2)c2cccc(O)c2)cc1` gave KCNH2 3.1 inh -80*!, hERG WT inh -31, TSG101-PTAP inh -3% and Tb PFK block -10%.
Screening COC(=O)c1cn(CC(=O)N2CCCCCC2)c2ccccc12 returned KCNH2 3.1 inh -18, hERG WT inh 12, TSG101-PTAP inh -4% and Tb PFK block 0%.
Screening COC(=O)C1N[C@@H]([C@@H](NC(=O)COc2ccccc2)C(=O)NC2CC2)SC1(C)C (stereo partly drawn) returned KCNH2 3.1 inh 3, hERG WT inh -6 and TSG101-PTAP inh -7%.
For Cc1ccccc1C(=O)NNC(=O)C(C)N1C(=O)c2ccccc2C1=O (stereo not drawn) the results were KCNH2 3.1 inh -73*, hERG WT inh -8, TSG101-PTAP inh -1% and Tb PFK block 6%.
Screening CCOC(=O)c1sc2ncn(CC(=O)NCC3CCCO3)c(=O)c2c1C (stereo not drawn) returned KCNH2 3.1 inh -180*, hERG WT inh -4, TSG101-PTAP inh -1% and Tb PFK block -11%.
Screening CCn1c(NCc2ccccc2NS(=O)(=O)c2ccc(C)cc2)nc2ccccc21 returned KCNH2 3.1 inh -25, hERG WT inh -3, TSG101-PTAP inh -2% and Tb PFK block 0%.
For COC(=O)[C@H]1[C@H]2C[C@@H]3c4[nH]c5cc(OC)ccc5c4CCN3C[C@H]2C[C@@H](OC(=O)/C=C/c2cc(OC)c(OC)c(OC)c2)[C@@H]1OC the results were KCNH2 3.1 inh -73*, hERG WT inh -31, TSG101-PTAP inh 4% and Tb PFK block -4%.
For N#CC(C(=O)NC1CC1)c1nc2ccccc2nc1N1CCN(C/C=C/c2ccccc2)CC1 (stereo not drawn) the results were KCNH2 3.1 inh -86*, hERG WT inh -104*, TSG101-PTAP inh inconclusive and Tb PFK block 1%.
Screening CC1CCN(CCc2nc3cc(NC(=O)COc4ccc(Cl)cc4)ccc3n2C)CC1 returned KCNH2 3.1 inh -96*, hERG WT inh 11, TSG101-PTAP inh -3% and Tb PFK block 1%.
C[C@@H]1CN(C(=O)c2nc3ccc(Cl)cn3c2CN(C)CCc2cnn(C)c2)C[C@H](C)O1 was read as KCNH2 3.1 inh 10, hERG WT inh 5, TSG101-PTAP inh -2% and Tb PFK block 3%.
For CCC1CCC(N2CCN(c3ccc(F)cc3)CC2)CC1 (stereo not drawn) the results were KCNH2 3.1 inh -24, hERG WT inh 47, TSG101-PTAP inh 1% and Tb PFK block -1%.
